The target of experiment [1] is Albumin (Bos taurus) (UniProt P02769). Description: bovine serum albumin binders on microarray, profiling panel, artefact control for SMM control protein annotation, biochemical, small-molecule microarray, Alexa647 label, 635/667 nm fluorescence (AID 1118).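 Note: score merges 667 nm emission intensity and signal-to-noise per printed compound spot.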 As to conditions: BSA-A647 binding, fluorescence 635 nm, higher = more signal.
Experiment [2] can be described thus: small-molecule microarray binders of probe aXIP, primary screen, biochemical, NeuroSMM set, 635/667 nm fluorescence (AID 1119).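 Note: probe is the protein aXip251-270 applied at 1 µg/mL to compound-printed slides; binding of probe to printed compounds measured as 667 nm fluorescence plus signal to noise.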 As to conditions: higher = more signal, called active from +8 up or from −8 down.
A short description of experiment [3]: small-molecule binders of probe aNOTCH3, primary screen, biochemical, small-molecule microarray, 635/667 nm fluorescence (AID 1120).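 Note: probe is a biotin-tagged antibody raised against NOTCH3 rather than NOTCH3 protein; score merges spot fluorescence near 667 nm with spot signal to noise.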 Conditions: higher = more signal.
Experiment [4] is described as follows: small-molecule binders of probe aNOTCH2, primary screen, biochemical, small-molecule microarray, 635/667 nm fluorescence (AID 1121).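 Note: score merges feature fluorescence read at 667 nm with its signal to noise.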 As to conditions: higher = more signal.
The target of experiment [5] is Carbonic anhydrase 2 (Homo sapiens) (UniProt P00918). Description: CAII small-molecule binders, profiling panel, biochemical, small-molecule microarray, Alexa647-labelled CAII (AID 1122). Conditions: CAII-A647 binding fluorescence, higher = more signal.
Experiment [6] is described as follows: COS7 lysate on small-molecule microarray, probe aHis, 635 nm (AID 1123).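 Note: z-score combines 667nm fluorescence intensity with signal-to-noise per printed compound spot.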 Conditions: COS7 cell lysate, fluorescence, higher = more signal.
Experiment [7] can be described thus: compound binding in COS7 lysate, probe aLAP1, primary screen, cell lysate, small-molecule microarray (AID 1124).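 Note: lysate comes from COS7 cells expressing LAP1 and is applied at 0.3 µg/mL; score merges spot fluorescence near 667 nm with signal-to-noise over triplicate slides.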 Conditions: probe aLAP1, fluorescence, higher = more signal.
In experiment [8] the test system is Sam68 (KHDRBS1). Description: Sam68 small-molecule binders, primary screen, biochemical, small-molecule microarray, 635 nm fluorescence (AID 1125).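 Note: score merges 667 nm channel intensity with signal to noise over triplicate slides.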 As to conditions: small-molecule microarray binding, higher = more signal.
Experiment [9] deals with Chordin-like protein 2 (CHRDL2). The experiment in a line: CHRDL2 small-molecule binders, primary screen, biochemical, small-molecule microarray, 635 nm fluorescence (AID 1126).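 Note: printed compound slides probed with Chrdl2 protein at 4 µg/mL for 1 h at 4 C; score merges 667 nm emission intensity with signal to noise over three replicate slides.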 Conditions: small-molecule microarray binding, fluorescence 635 nm; higher = more signal.
Experiment [10] concerns the target Concanavalin-A (Canavalia ensiformis) (UniProt P02866). Description: ConA small-molecule binders, primary screen, artefact control for SMM control protein annotation, biochemical, small-molecule microarray, Alexa647 label, 635 nm (AID 1127).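 Note: z combines 667 nm emission intensity with signal-to-noise across three replicate slides.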 As to conditions: ConA-A647 binding fluorescence, higher = more signal.
The nature of experiment [11]: anti-His antibody binders, primary screen, artefact control for SMM control protein annotation, biochemical, small-molecule microarray, 635 nm fluorescence (AID 1128).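 Note: score merges feature fluorescence with signal-to-noise for each printed compound spot.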 Conditions: anti-His Alexa647 antibody binding, higher = more signal.
Experiment [12] has as its system Human papillomavirus type 1a E7 protein (residues 1-88). The experiment in a line: HPV1a E7 small-molecule binders, primary screen, biochemical, small-molecule microarray, residues 1-88, 635 nm (AID 1129). As to conditions: small-molecule microarray binding, fluorescence 635 nm; higher = more signal.
Experiment [13] deals with Focal adhesion kinase 1 (Homo sapiens) (UniProt Q05397). The experiment in a line: small-molecule microarray binders of FAK, primary screen, biochemical, 635/667 nm fluorescence, BSA, DTT (AID 1130).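 Note: composite of spot emission at 667 nm and signal to noise over triplicate slides.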 As to conditions: PTK2 binding, 635 nm fluorescence, higher = more signal.
Chain of Focal adhesion kinase 1 (Homo sapiens) (Q05397 whole entry, looked up): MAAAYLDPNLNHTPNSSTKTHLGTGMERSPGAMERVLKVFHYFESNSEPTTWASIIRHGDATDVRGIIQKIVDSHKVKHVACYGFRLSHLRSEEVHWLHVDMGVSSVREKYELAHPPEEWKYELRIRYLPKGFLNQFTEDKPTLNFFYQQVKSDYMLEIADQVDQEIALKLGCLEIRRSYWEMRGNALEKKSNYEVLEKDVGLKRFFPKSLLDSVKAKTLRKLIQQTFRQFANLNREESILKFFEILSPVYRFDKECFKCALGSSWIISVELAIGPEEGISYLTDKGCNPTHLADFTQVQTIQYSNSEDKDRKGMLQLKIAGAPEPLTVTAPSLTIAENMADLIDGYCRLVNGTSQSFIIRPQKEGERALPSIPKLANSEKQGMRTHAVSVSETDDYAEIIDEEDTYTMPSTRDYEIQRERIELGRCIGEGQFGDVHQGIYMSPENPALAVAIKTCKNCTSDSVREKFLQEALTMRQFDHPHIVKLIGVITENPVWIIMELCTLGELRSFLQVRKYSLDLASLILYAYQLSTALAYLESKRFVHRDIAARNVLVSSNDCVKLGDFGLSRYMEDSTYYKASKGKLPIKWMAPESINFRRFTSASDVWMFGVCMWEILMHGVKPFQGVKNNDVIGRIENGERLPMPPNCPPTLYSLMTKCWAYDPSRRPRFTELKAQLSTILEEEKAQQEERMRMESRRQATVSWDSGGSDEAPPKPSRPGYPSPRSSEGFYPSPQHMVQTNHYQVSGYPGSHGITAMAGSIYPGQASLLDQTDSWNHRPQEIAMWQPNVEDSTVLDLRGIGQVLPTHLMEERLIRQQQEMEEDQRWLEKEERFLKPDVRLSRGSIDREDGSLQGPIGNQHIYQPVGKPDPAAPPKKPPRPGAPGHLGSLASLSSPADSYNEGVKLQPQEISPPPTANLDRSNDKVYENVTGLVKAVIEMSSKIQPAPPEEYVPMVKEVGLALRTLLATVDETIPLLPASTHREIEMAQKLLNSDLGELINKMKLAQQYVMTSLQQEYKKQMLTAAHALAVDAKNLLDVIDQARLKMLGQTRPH
The test system of experiment [14] is Fibrinogen (Alexa647-labelled). Description: fibrinogen binders on compound microarrays, profiling panel, artefact control for SMM control-protein annotation, biochemical, small-molecule microarray, 635/667 nm fluorescence (AID 1131).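 Note: z-score merges 667 nm fluorescence with per-spot signal-to-noise over triplicate slides.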 Conditions: fibrinogen-A647 binding fluorescence, higher = more signal.
The target in experiment [15] is Follistatin (Homo sapiens) (UniProt P19883). Description: follistatin binders on small-molecule microarrays, primary screen, biochemical, small-molecule microarray, 635/667 nm fluorescence (AID 1132). Conditions: FST binding, 635 nm fluorescence, higher = more signal.
Chain of Follistatin (Homo sapiens) (P19883 whole entry, looked up): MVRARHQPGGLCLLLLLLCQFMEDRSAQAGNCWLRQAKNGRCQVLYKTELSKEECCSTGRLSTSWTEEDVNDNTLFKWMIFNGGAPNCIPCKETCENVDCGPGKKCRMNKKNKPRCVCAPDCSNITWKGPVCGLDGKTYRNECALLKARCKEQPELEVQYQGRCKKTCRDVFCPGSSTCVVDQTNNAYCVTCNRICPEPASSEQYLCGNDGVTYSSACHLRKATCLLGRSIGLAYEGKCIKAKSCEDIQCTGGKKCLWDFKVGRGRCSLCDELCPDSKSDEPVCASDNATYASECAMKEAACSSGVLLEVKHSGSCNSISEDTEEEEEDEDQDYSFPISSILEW
For experiment [16], the target named is Fibroblast growth factor 2 (Homo sapiens) (UniProt P09038). The experiment in a line: FGF2 binders on small-molecule microarrays, primary screen, biochemical, small-molecule microarray, 635/667 nm fluorescence (AID 1133). Conditions: small-molecule microarray binding, FGF2, fluorescence 635/667; higher = more signal.
Chain of Fibroblast growth factor 2 (Homo sapiens) (P09038 whole entry, looked up): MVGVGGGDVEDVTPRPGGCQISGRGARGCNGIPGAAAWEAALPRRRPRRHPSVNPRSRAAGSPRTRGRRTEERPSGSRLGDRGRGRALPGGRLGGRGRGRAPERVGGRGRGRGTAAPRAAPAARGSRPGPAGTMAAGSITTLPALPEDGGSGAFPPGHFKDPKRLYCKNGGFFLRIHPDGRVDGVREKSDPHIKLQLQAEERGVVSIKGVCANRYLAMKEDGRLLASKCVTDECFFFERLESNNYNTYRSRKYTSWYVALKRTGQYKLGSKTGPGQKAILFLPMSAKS
The nature of experiment [17]: mitochondrial membrane potential change in A549 cells, profiling panel, cell-based, JC-1 fluorescence, basal, 24 h, 100 nL (AID 1138).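 Note: A549 lung adenocarcinoma cells under basal conditions with no added stimulus; test concentration not given here.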 As to conditions: higher = more signal.
In experiment [18] the test system is Lefty1. Description: Lefty1 binders on small-molecule microarrays, primary screen, biochemical, small-molecule microarray, 635/667 nm fluorescence (AID 1139). Conditions: small-molecule microarray binding, fluorescence 635/667; higher = more signal.
The subject of experiment [19] is wheat germ agglutinin (Triticum aestivum), Alexa647-labelled. The experiment in a line: wheat germ agglutinin binders on compound microarrays, profiling panel, artefact control for SMM control-protein annotation, biochemical, small-molecule microarray, 635/667 nm fluorescence (AID 1140).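 Note: score merges 667 nm feature emission with signal to noise over triplicate slides.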 As to conditions: WGA-A647 binding, 635 nm fluorescence, higher = more signal.

The target in experiment [20] is Luciferin 4-monooxygenase (Photinus pyralis) (UniProt P08659). Description: firefly luciferase enzyme inhibitors, primary screen, biochemical, luminescence, purified enzyme, 2006 set (AID 1141).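 Note: cell-free assay with purified firefly luciferase at 100 ng per well in PBS; test concentration not given here.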 As to conditions: SteadyGlo luminescence, 30 min, higher = more signal, called active from +8 up or from −8 down.
Chain of Luciferin 4-monooxygenase (Photinus pyralis) (P08659 whole entry, looked up): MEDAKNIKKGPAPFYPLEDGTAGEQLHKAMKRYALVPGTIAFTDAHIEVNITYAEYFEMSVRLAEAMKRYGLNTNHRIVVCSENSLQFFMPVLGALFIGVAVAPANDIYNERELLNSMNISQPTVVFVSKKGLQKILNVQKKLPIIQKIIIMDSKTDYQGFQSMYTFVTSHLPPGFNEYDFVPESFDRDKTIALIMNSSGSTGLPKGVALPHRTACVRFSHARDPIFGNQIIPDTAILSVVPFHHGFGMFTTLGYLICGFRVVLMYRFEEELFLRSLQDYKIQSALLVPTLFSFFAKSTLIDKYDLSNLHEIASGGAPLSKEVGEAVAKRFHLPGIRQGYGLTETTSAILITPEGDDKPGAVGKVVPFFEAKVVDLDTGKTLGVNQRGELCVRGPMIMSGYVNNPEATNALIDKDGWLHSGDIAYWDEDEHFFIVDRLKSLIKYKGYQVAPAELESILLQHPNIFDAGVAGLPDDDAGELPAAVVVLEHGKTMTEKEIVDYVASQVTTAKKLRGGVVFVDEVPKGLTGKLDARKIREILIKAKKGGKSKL

Here are results for five compounds from PubChem BioAssay.

Activity calls are given as the source filed them.

Chain of Albumin (Bos taurus) (P02769 whole entry, looked up): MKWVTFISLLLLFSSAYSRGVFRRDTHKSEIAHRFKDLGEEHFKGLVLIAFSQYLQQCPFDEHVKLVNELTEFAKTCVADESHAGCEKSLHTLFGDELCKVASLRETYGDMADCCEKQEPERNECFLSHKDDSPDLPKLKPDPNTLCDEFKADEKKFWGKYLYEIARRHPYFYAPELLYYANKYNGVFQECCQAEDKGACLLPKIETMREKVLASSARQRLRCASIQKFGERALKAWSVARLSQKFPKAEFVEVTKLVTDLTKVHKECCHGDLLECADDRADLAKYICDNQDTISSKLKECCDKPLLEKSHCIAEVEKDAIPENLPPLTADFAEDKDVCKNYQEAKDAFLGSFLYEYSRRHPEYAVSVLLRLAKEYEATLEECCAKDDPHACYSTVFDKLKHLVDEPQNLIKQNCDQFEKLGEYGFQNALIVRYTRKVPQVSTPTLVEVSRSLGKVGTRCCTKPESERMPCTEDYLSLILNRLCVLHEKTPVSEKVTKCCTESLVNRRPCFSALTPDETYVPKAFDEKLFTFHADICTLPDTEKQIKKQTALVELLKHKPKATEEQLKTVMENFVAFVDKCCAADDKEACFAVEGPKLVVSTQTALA
Chain of Concanavalin-A (Canavalia ensiformis) (P02866 whole entry, looked up): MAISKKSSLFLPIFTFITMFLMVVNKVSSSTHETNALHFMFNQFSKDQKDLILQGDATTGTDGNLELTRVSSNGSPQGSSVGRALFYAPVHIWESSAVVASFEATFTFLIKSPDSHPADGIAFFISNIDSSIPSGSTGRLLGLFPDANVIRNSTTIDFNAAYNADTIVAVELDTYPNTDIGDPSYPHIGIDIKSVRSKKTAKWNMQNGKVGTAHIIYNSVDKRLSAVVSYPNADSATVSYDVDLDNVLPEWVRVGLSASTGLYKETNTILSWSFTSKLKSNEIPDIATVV

As to `C=C[C@H](C)[C@H](OC(=O)Nc1ccc(SC)cc1)c1ccc(OCCO)cc1`, the composite z-score is 0.548 in [1]; -0.0647 in experiment [3]; -0.0533 in experiment [4]; 0.575 in [5]; 2.19 in [6]; 0.277 in experiment [7]. Moreover, the composite z-score in experiment [8] was 1.06; in experiment [9], 0.516; in [10], 1.04; in experiment [11] it was 0.677; in [12], 1.05; in [13], 0.0085. Moreover, the composite z-score in experiment [14] was 0.519; in experiment [15], 0.376; in experiment [16], 1.2; in experiment [18], 0.427; in experiment [19] it was 1.07. In experiment [2], the composite Z-score is 2.78 (inactive). The values for the z-score in experiment [17] and in experiment [20] were -1.38 and -7.94 (inactive), respectively.

As to `COCCOC(=O)N1C(=O)[C@@]2(c3cc(C#CC4=CCCCC4)ccc31)[C@H](C(=O)Nc1nc3ccccc3s1)[C@H]1C(=O)O[C@H](c3ccccc3)[C@H](c3ccccc3)N1[C@@H]2c1ccc(O)cc1`, the composite z-score is 0.817 in experiment [1]; -0.0279 in experiment [3]; -0.166 in [4]; 0.661 in experiment [5]; 1.68 in [6]; 0.61 in experiment [7]. The composite z-score in [8] is 1.31; in experiment [9], 0.408; in [10], 1.18; in experiment [11], 0.174; in experiment [12] it was 1.21; in experiment [13], 1.38. The composite z-score in experiment [14] was found to be 0.362; in experiment [15], 1.39; in experiment [16], 1.7; in [18] it was 0.869; in experiment [19], 0.529. Besides, the composite Z-score in experiment [2] was 2.58 (inactive). Also, the figures for the z-score in [17] and in experiment [20] were -2.1 and -1.5 (inactive), respectively.

`C=CCC(OC(C)=O)[C@@H]1[C@@H](N(Cc2ccc(-c3cccc(C(F)(F)F)c3)o2)C(=O)c2ccc(-c3ccccc3)cc2)c2cc(OCCCO)ccc2N1C(=O)Cc1ccc2ccccc2c1` (stereo not given in full): the composite z-score in [1] is -0.124; in experiment [3], -0.149; in experiment [4] it was -0.11; in experiment [5], -0.177; in experiment [6], 0.453; in [7] it was -0.039. In addition, the composite z-score in experiment [8] was -0.421; in experiment [9] it was -0.353; in [10], -0.0333; in experiment [11] it was -0.0298; in [12], -0.504; in experiment [13] it was 0.0827. Also, the composite z-score was 0.229 in experiment [14]; 0.438 in experiment [15]; -0.482 in [16]; -0.175 in experiment [18]; -0.0916 in experiment [19]. Moreover, in [2], the composite Z-score was -0.274 (inactive). For the same compound, the z-score is 0.0819 in [17] and 0.429 (inactive) in experiment [20].

As to `CC(C)[Si]1(C(C)C)OCc2cc(-c3ccc(-c4ccc(Cl)c(Cl)c4)o3)nc(-c3ccccc3)c21`, the composite z-score was 0.566 in experiment [1]; -0.235 in [3]; -0.234 in [4]; -0.895 in experiment [5]; -0.77 in experiment [6]; -0.714 in experiment [7]. Besides, the composite z-score in [8] was -1.53; in experiment [9] it was -0.541; in experiment [10], -0.746; in [11], -0.534; in experiment [12], -1.65; in experiment [13] it was -0.838. Moreover, the composite z-score is -1.32 in experiment [14]; -0.751 in experiment [15]; -0.94 in experiment [16]; -0.21 in experiment [18]; -0.0496 in experiment [19]. Moreover, in [2], the composite Z-score is 0.131 (inactive). The values for the z-score in experiment [17] and in experiment [20] were -0.447 and -1.07 (inactive), respectively.

Take `CCOC(=O)C[C@H]1[C@H](OC(=O)Cc2ccc3c(c2)OCO3)[C@@H](NC(=O)C2CCCCC2)c2cc(OCCCO)ccc2N1C(=O)c1ccccc1`: the composite z-score in experiment [1] is 0.869; in experiment [3] it was -0.0647; in [4] it was -0.14; in [5], 0.112; in experiment [6], 0.469; in experiment [7], 0.124. Moreover, the composite z-score is 0.249 in experiment [8]; -0.311 in experiment [9]; 0.833 in [10]; 0.0657 in experiment [11]; -0.0497 in experiment [12]; 0.408 in experiment [13]. Further, the composite z-score in [14] is 0.744; in experiment [15] it was -0.2; in experiment [16], 0.0099; in experiment [18] it was 0.218; in experiment [19], 0.0468. The composite Z-score in experiment [2] is 0.394 (inactive). Besides, the z-score is 1.76 in [17] and -1.23 (inactive) in [20].
